# Most compounds without a hit are left out; they make up all but 21% or so of the library.
# Shiga inhibitor: A qHTS for Small Molecule Inhibitors of Shiga Toxin; Vero cells, Shiga toxin protein synthesis inhibition reporter; 290,000 compounds, 9.2% hits; AID 2315, 2010; inhibition, % at 38.7 µM; in the data active means inhibition mostly above about 28%, no sharp cut-off; inactive means mostly below about 43%; further: 0% is about no effect
# Pf growth 48h: Primary qHTS for delayed death inhibitors of the malarial parasite plastid, 48 hour incubation; P. falciparum luciferase growth in erythrocytes, 48 h; Potency, µM (highest dose often 28.7 µM), for the others: at the highest dose activity change, negative = inhibition, most hits filed as inhibitors; 310,000 compounds, 5.9% hits; AID 504832, 2011; further: potency means the concentration at half of the fitted maximal effect; on the % scale 0 is the no-effect control and ±100 the full control effect
#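 Parasite viability was followed by luminescence of a genomically integrated firefly luciferase. Cultures held 0.1% parasitemia at 2% hematocrit (final), incubated under 5% CO2 at 37 C.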
# Cycloheximide cs: Cycloheximide Counterscreen for Small Molecule Inhibitors of Shiga Toxin; AID 2314, 2010; cell reporter, cycloheximide protein synthesis inhibition counterscreen; max response, %; 300,000 compounds, 12% hits; in the data active means max response mostly above about 13%, no sharp cut-off; inactive means mostly below about 14%; further: read at 38.3 µM for the half of the compounds with a filed dose; 0% is about no effect
# Pf growth 96h: Primary qHTS for delayed death inhibitors of the malarial parasite plastid, 96 hour incubation | P. falciparum luciferase reporter growth, 96 h | Potency, µM (top dose mostly 28.7 µM), for the others: top-dose activity change, negative = inhibition, most hits filed as inhibitors | 320,000 compounds, 6.9% hits | AID 504834, 2011; further: potency means the concentration at half of the fitted maximal effect; on the % scale 0 is the no-effect control and ±100 the full control effect
#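 Plates of compound plus infected erythrocytes (2% hematocrit, 0.05% parasitemia final) incubate 96 hours, 37 C, 5% CO2. Detection reagent added; reduced luminescence from the parasites' luciferase reporter flags inhibition.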
# HCMV inh: qHTS Assay for inhibitors of the human cytomegalovirus (HCMV) | activity change, negative = inhibition, % at 57.5 µM | AID 1259415, 2018 | 410,000 compounds, 4.5% hits | HFF cells, HCMV-luciferase reporter, 72 h; hits give low values; in the data active means activity change below about -60%; inconclusive means no clear call, values can overlap the other calls; inactive means above about -39%; further: on the % scale 0 is the no-effect control and ±100 the full control effect
#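 Compounds were evaluated in HFFs infected with an HCMV luciferase reporter virus (MOI 1 PFU/cell). Luciferase in lysates collected 72 h post infection served as the replication measure.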
# HCV inh: qHTS Assay for Inhibitors of Hepatitis C Virus (HCV). Huh7.5.1 HCVcc-Cre infection, luciferase reporter, 44 h. Potency, µM (highest dose often 41.8 µM), without a hit: at the top dose activity change, negative = inhibition, most hits filed as inhibitors. 340,000 compounds, 3.4% hits. AID 651820, 2012; further: potency means the concentration at half of the fitted maximal effect; on the % scale 0 is the no-effect control and ±100 the full control effect
#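 A cell-based infection assay in which seeded cells (1,000 per well) receive test compound after 4 h, are inoculated with HCVcc-Cre at approximately 0.5 moi, and are incubated 44 h before luminescence detection.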
# Active calls of the source: *; ? = inconclusive; . = no result given; [ ] = remark or other dose. Unless noted, the call rests on the fitted dose curve; in most records, active means well fitted inhibition curve with a large enough effect; inconclusive means small, poorly fitted or top-dose-only effect, or another doubt; inactive means no such curve, though single readings can be large or run the other way.
SMILES,Shiga inhibitor,Pf growth 48h,Cycloheximide cs,Pf growth 96h,HCMV inh,HCV inh
CC(=O)c1ccc(NC(=O)COC(=O)c2c3c(nc4ccccc24)/C(=C\c2cccs2)CCC3)cc1,17,?,15*,?,?,?
O=C(c1cc(N2CCOCC2)c(F)cc1[N+](=O)[O-])N1CCOCC1,-3,-12%,2,?,11,2%
CCn1cc([N+](=O)[O-])c(C(=O)N2N=C(c3ccc(OC)cc3OC)CC2c2ccccc2O)n1 (centres undefined),25,?,12,10µM*,24,-7%
CCN1CCN(c2ccc(N3CCN(S(=O)(=O)c4ccc(C)c([N+](=O)[O-])c4)CC3)nn2)CC1,.,13µM*,.,0.93µM*,-24,?
Cc1cc(C)cc(NC2=CC(c3cccc(F)c3)N(c3cc(C)cc(C)c3)C2=O)c1 (centres undefined),.,.,.,.,-7,.
CN(Cc1cccc(F)c1)C(=O)c1cccc(S(=O)(=O)N2CCN(Cc3ccccc3)CC2)c1,-5,-5%,-3,6%,.,-25%
CCC(C)NC(=O)COC(=O)c1oc2ccccc2c1CSc1ccc(Cl)cc1 (centres undefined),-10,24%,-2,20%,-33,3%
CCOC(=O)c1cc(NC(=O)Nc2ccccc2OC)c(C)nc1C,-4,-3%,1,.,-14,3%
COC1CCN(C(=O)C2CCC(=O)N(C3CCCCCC3)C2)CC1 (centres undefined),52*,2%,36*,3%,0,11%
Cc1ccc(N2C(=O)[C@@H]3[C@H](C2=O)C2c4ccccc4C=CN2[C@@H]3C(=O)c2ccco2)c(C)c1 (some centres undefined),15,?,18,16%,5,-4%
O=C(Nc1ccc2nsnc2c1)c1cccs1,20,45%,30*,13%,16,-16%
O=C(Nc1nc2c(F)cc(F)cc2s1)c1ccco1,38*,91%,37*,205%,97,-17%
CCOC(=O)C(NC(=O)Nc1ccc(Cl)cn1)(Oc1ccc(F)cc1)C(F)(F)F (centres undefined),-3,3%,-4,33%,21,37%
CSc1cc(-c2ccncc2)nc(-c2ccc(Cl)cc2)c1,-3,.,-3,15µM*,.,?
O=C(NCc1ccc2c(c1)OCO2)c1cnc2n(c1=O)CCS2,-18,.,-5,-20%,-2,-2%
Nc1ccc(Cl)c(-c2nc3ncccc3o2)c1,59*,35%,43*,-13%,8,-5%
COc1ccc(N2CCOCC2)c(NC(=O)c2ccc(Br)o2)c1,-4,?,-2,10%,-81*,.
S=C(NCCc1ccccn1)Nc1ccc(Cl)cc1Cl,42,1%,14*,26%,-19,-5%
COc1cccc(CN2CCC(C(=O)N3CCN(c4ccccc4F)CC3)CC2)c1,18,21%,-1,?,15,3%
Cc1ccc(C(=O)N/N=C/C=C/c2ccccc2)cc1,49,-30%,25*,1.7µM*,-35,22%
O=C(NC(=S)NCC1CCCO1)c1ccccc1 (centres undefined),34*,50%,31*,34%,-14,-4%
Cn1nnnc1SCC(=O)N1CCOCC1,-6,7%,2,?,21,5%
Cc1cc2c3c(c1)C(C)(c1ccccc1)CC(C)(C)N3C(=O)C21C(C#N)=C(N)OC2=C1C(=O)CC(C)(C)C2 (centres undefined),-5,.,9,1.9µM*,-72*,?
COc1ccc(/C=N/NC(=O)c2ccco2)cc1OCc1ccccc1,42*,8.3µM*,19*,?,36,-11%
CCOC(=O)c1c(-c2ccc(C)o2)csc1NC(=O)CN1CCCCC1,-4,?,-1,?,1,?
SMILES,Shiga inhibitor,Pf growth 48h,Cycloheximide cs,Pf growth 96h,HCMV inh,HCV inh
CC/C(=N\NC(=O)c1cc(C)nc2ccccc12)c1ccc(C)s1,-5,-4%,-2,0%,-14,8%
Cc1c(C=O)c2ccccc2n1CC(=O)NCc1ccc2c(c1)OCO2,3,-2%,-3,-1%,-32,15%
Cc1cc(N2CCN(C)CC2)nc2ccc(NC(=O)c3ccc(C(C)(C)C)cc3)cc12,.,.,.,.,-106*,.
CCOc1cc(CNC(C)C(O)c2ccccc2)cc(Cl)c1OCC (centres undefined),2,1.5µM*,-2,?,79,-24%
C=C(C)COc1cc2oc(=O)c(CC(=O)N3C[C@H]4C[C@@H](C3)c3cccc(=O)n3C4)c(C)c2cc1Cl,-9,-17%,-2,10µM*,-21,?
CCCCNC(=O)C1c2ccccc2OCC(=O)N1CCOC (centres undefined),.,.,.,.,31,.
CC(=O)[C@@H]1[C@@H]2C(=O)N(Cc3ccccc3)C(=O)[C@@H]2C2c3ccccc3C=CN21 (some centres undefined),-6,?,-3,-2%[5.75 µM],-3,-11%
c1ccc(-c2cn(-c3ccccc3)c3[n+]2CCCS3)cc1,12,?,-2,?,-33,-19%
Cc1nn(-c2ccccc2)c(C)c1/C=N/NC(=O)c1cc(C23CC4CC(CC(C4)C2)C3)[nH]n1,-7,3.3µM*,-2,2.1µM*,2,10µM*
O=C(Nc1ccc2ccccc2c1)c1ccccc1[N+](=O)[O-],.,.,.,.,105,?
Cc1ccc(Nc2nc3c(c(=O)[nH]2)CCCC3)cc1,21,?,-3,?,22,?
Cc1n[nH]c(C)c1N1C(=O)c2cccc3cc(Br)cc(c23)C1=O,-17,9%,-1,?,39,4.5µM*
Cc1ccc(N2CCN(S(=O)(=O)c3ccc(Cl)c4ccccc34)CC2)c(C)c1,.,.,.,.,9,.
CCOC(=O)CSc1nc(-c2ccccn2)ncc1OC,-7,0%,-2,?,-9,?
O=C(Nc1c(F)c(F)c(F)c(F)c1F)OC[C@@H]1CSCCS(=O)(=O)N1,.,.,.,.,-4,.
COc1ccc(C#Cc2ccc(C3=CC(=O)CC(C)(C)C3=O)cc2)cc1,.,.,.,.,-14,.
CCCSc1ncc(Cl)c(C(=O)N2CCN(c3cccc(Cl)c3)CC2)n1,.,.,.,.,80,.
